High-throughput results from PubChem.
Shown are actives, neighbours in structure and some others; about 12% of the full set was active somewhere.
RORgamma inh = ROR gamma (mouse) transcription inhibition; P51450; hit rate 5.4% among 310,000; Drosophila S2 Gal4-RORgamma UAS-luciferase reporter, 20 h; Potency, µM (doses to about 53.6 µM), for the others: at the highest dose activity change, negative = inhibition, most hits filed as inhibitors; further: nearly all actives have a fitted effect of over 60% in size
Target sequence (P51450 whole entry, looked up, the tested form may be a part): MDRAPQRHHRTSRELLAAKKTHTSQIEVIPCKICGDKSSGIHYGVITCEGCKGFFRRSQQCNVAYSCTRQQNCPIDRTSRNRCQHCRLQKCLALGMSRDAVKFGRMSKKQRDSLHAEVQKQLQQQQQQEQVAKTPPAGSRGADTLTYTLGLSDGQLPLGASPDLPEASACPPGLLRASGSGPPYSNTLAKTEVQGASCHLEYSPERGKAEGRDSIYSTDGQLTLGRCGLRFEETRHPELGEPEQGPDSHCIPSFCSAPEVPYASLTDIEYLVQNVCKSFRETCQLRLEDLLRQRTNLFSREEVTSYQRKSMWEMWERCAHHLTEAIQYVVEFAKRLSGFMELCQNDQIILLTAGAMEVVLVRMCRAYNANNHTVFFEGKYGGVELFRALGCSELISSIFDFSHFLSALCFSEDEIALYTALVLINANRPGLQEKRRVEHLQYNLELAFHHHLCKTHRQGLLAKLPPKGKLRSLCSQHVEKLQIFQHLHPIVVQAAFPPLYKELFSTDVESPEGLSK
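Drosophila S2 cells stably expressing Gal4-DBD/mouse RORγ fusion under metallothionein promoter plus UAS-luciferase; compound 1 h, then 700 uM CuSO4 induction for 20 h at ambient temperature; inhibition read as reduced luminescence.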
Gal4-VP16 FLuc = inhibits Gal4-VP16 luciferase reporter, ROR gamma counter-screen; Drosophila S2 Gal4-VP16 UAS-luciferase, luminescence, 20 h; Potency, µM (top dose mostly 53.6 µM), inactives show at the highest dose activity, negative = inhibition, usual class: inhibitors; hit rate 3.5% among 310,000; AID 2546;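 further: Gal4-VP16 expression switched on by copper sulfate through the metallothionein promoter; nearly all actives have a fitted effect of over 50% in size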
Sfp PPTase inh = Sfp phosphopantetheinyl transferase inhibition. Q9F4F7. AID 1490. Potency, µM, inactives show largest response in the series, negative = inhibition, hits mostly inhibitors. Biochemical Sfp PPTase activity, qHTS. hit rate 3.5% among 310,000;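 further: the enzyme is Sfp with the accession as filed and its product quenches rhodamine fluorescence; 0% = enzyme reaction without inhibitor and -100% = no enzyme wells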
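Reaction rates are the 30-min fluorescence difference (ex 525, em 598 nm) in wells containing 15 nM Sfp, 5 uM rhodamine-CoA and 12.5 uM BHQ-2-YbbR at pH 7.6 with 10 mM MgCl2.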
PLK1 PBD inh = blocks phosphopeptide binding to human PLK1 polo-box domain; P53350; Plk1 PBD binding of FITC phosphopeptide, fluorescence polarization; Potency, µM, for the others: max response, negative = inhibition, most hits filed as inhibitors; hit rate 2.8% among 360,000; AID 720504; further: series mostly up to about 57 µM; nearly all actives have a fitted effect of over 65% in size
ALDH1A1 inh = ALDH1A1 (human) enzyme inhibition; Purified ALDH1A1, NADH fluorescence, propionaldehyde substrate; P00352; AID 1030; hit rate 7.3% among 220,000; Potency, µM (series often up to 75.3 µM), for inactives: top-dose activity, negative = inhibition, actives largely listed as inhibitors; active means well fitted inhibition curve with a large enough effect, not every such curve was filed as active; inconclusive means small, poorly fitted or top-dose-only effect, or another doubt; inactive means no such curve, though single readings can be large or run the other way;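 further: plate controls were no enzyme wells and a reference inhibitor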
* hit, by the source's call; ? = inconclusive; · = no result given; [ ] = remark or other dose. Unless noted, the call rests on the fitted dose curve; in most records, active means well fitted curve in the direction sought with a large enough effect; inconclusive means small, poorly fitted or top-dose-only effect, or another doubt; inactive means no such curve, though single readings can be large; an effect the other way counts as inactive or inconclusive. Unless noted, on the % scale 0 is the no-effect control and ±100 the full control effect; potency means the concentration at half of the fitted maximal effect.

SMILES | RORgamma inh | Gal4-VP16 FLuc | Sfp PPTase inh | PLK1 PBD inh | ALDH1A1 inh
CCC(=O)N1c2ccccc2-c2nnc(SC)nc2OC1c1ccc(N(C)C)cc1 (centres undefined) | 4% | -3% | -4% | -22% | 16µM*
S=C1SCN(Cc2cccnc2)CN1Cc1cccnc1 | 0.63µM* | 5.6µM* | 14µM* | 0% | 14µM*
CO/N=C(\Cn1ncc(NC2CCCCC2)c(Br)c1=O)c1ccc(Cl)cc1 | ? | -14% | -12% | -2% | -4%
COC(=O)C1=C(C(=O)OC)C2(OC1c1cccc(F)c1)C(=O)c1ccccc1C2=O (centres undefined) | 8% | 13% | 79µM* | -16% | -10%
CC(=O)OCC(=O)[C@@]1(O)CCC2C3CC[C@H]4CC(O)CC[C@@]4(C)C3C(=O)C[C@]21C (some centres undefined) | -14% | -5% | 6% | · | 10%
N#CC1=C(S)N(c2ccccc2)C(c2cccs2)NC1=O (centres undefined) | -11% | -7% | 10µM* | ? | 20µM*
Cc1ccc(S(=O)(=O)NC(=O)C2(C)CCN2C(=O)c2ccccc2CCc2ccccc2)nc1 (centres undefined) | · | · | · | 6% | ·
CCOC(=O)C1=CCC(c2cc3ccccc3[nH]2)NC1 (centres undefined) | · | · | · | -11% | ·
CCCC/C=C/[C@H](c1ccccc1)[C@H](CO)Cc1ccccc1 | 22% | -13% | 7% | · | ·
O=C(O)C1C(c2ccccc2)C(C(=O)Oc2ccccc2)C1c1ccccc1 (centres undefined) | 0% | 5% | 10% | -19% | 16µM*
O=[N+]([O-])c1ccccc1S(=O)(=O)NC1CC2CCC1C2 (centres undefined) | -39% | -5% | 9% | -4% | ·
N[C@@H](Cn1cc(F)c(=O)[nH]c1=O)C(=O)O | -10% | 8% | 56µM* | · | -5%
O=C(/C=C/c1ccco1)N1CCN(c2ncccn2)CC1 | 2% | -7% | ? | -6% | 14µM*
Cc1ccc(S(=O)(=O)Nc2ccc(NC(=O)/C=C/C(=O)O)cc2)cc1 | 2% | -13% | 5% | -12% | 35µM*
COc1cccc(C(=O)Nc2ccc3c(c2)C(=O)N(CCC(=O)O)C3=O)c1 | -21% | -12% | 15% | -6% | 13%
CCCNc1nc2c(c(=O)n(C)c(=O)n2C)n1Cc1cccc(C)c1 | -32% | 5µM* | -8% | 2% | -2%
O=S(=O)(c1cc(Cl)ccc1Cl)N1CCN(Cc2ccc3c(c2)OCO3)CC1 | ? | 1% | 18% | 4% | -6%
Cc1nn(C)cc1/C=N/NC(=O)C1(O)c2ccccc2-c2ccccc21 | -21% | 3.5µM* | 8% | -1% | 7%
CC(/C=N/Nc1nc(C)cc(C)n1)=C\c1ccc(C(C)C)cc1 | 11µM* | ? | 6% | -10% | 6%
Cn1c(=O)n2n(c1=O)[C@H]1[C@H](O)[C@H]3O[C@@H]3/C(=N/OCc3ccccc3)[C@@H]1CC2 | 0%[10 µM] | 11%[10 µM] | 12% | · | 12%[13.5 µM]
Cc1cc(SC(C)C(=O)NCC(=O)Nc2ccc(F)c(F)c2F)nc2ccccc12 (centres undefined) | 10µM* | ? | 7% | -25% | 0%
CCOC(=O)CCn1cc(F)c(=O)[nH]c1=O | 1% | -1% | 15% | -4% | -8%
CC(=O)c1c(C)[nH]c(C(=O)Nc2cccc(S(=O)(=O)N(C)C)c2)c1C | 10% | ? | -9% | 3% | -2%
CN1CCN(C(=O)CCCN2C(=O)/C(=C/c3ccc(Cl)cc3)SC2=S)CC1 | · | · | · | 0% | ·
O=C(NNC(=O)C1CCC1)c1ccc(F)cc1 | · | · | · | 1% | ·
Cc1cccc(NC(=S)NCc2ccco2)c1C | 7.9µM* | 11µM* | 6% | -11% | ?
COc1ccc(OC)c(C2=Nn3c(nnc3-c3cc(OC)ccc3OC)SC2)c1 | 1% | 2% | 3% | · | ·
COc1ccc(C(=O)NC(=S)N(C)Cc2ccccc2)cc1Br | 0.4µM* | 0.71µM* | 12% | -1% | -3%
